Rows were chosen to be rich in hits. Some 12% of all compounds tested hit in one or more screens of this group.
JMJD2A Tudor = qHTS Assay for Inhibitors of JMJD2A-Tudor Domain; Lysine-specific demethylase 4A (Homo sapiens), O75164; AlphaScreen JMJD2A-Tudor / H3K4me3 peptide binding; Potency, µM (highest dose often 114 µM), most hits filed as inhibitors; actives 4.4% (n = 390,000); AID 504339, 2011; further: nearly all actives have a fitted effect of over 50% in size
Sfp PPTase inh = qHTS Assay for Inhibitors of Bacillus subtilis Sfp phosphopantetheinyl transferase (PPTase); Biochemical Sfp PPTase activity, qHTS; 4'-phosphopantetheinyl transferase ffp (Bacillus subtilis), Q9F4F7; Potency, µM, usual class: inhibitors; actives 3.5% (n = 310,000);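 further: the enzyme is Sfp with the accession as filed and its product quenches rhodamine fluorescence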
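Compounds were incubated with enzyme (final 15 nM) for 15 min at room temperature before substrate addition started the reaction. Fluorescence at 525 nm excitation, 598 nm emission was recorded immediately and after 30 minutes.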
G9a inh = qHTS Assay for Inhibitors of Histone Lysine Methyltransferase G9a; actives 8.8% (n = 350,000); Potency, µM (top dose mostly 102 µM), hits mostly inhibitors; G9a H3K9 monomethylation, AlphaScreen, 2 h; further: nearly all actives have a fitted effect of over 75% in size
Target sequence (Q96KQ7 913-1193 limits assumed): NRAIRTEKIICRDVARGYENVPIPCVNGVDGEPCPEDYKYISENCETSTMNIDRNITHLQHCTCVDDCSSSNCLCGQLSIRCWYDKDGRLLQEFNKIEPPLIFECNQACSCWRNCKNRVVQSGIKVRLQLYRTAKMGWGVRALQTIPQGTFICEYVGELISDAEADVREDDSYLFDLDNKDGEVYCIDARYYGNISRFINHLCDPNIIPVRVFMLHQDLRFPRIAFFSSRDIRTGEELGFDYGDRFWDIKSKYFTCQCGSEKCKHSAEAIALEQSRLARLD
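Quantitative HTS format: methyltransferase activity on a biotin-tagged H3K9 peptide is measured by AlphaScreen, using a rabbit anti-monomethyl-H3K9 antibody with streptavidin donor and anti-IgG acceptor beads. Final levels are 20 nM enzyme, 500 nM peptide, 20 uM SAM; 2 h RT.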
TDP1 block = qHTS Assay for Inhibitors of Tyrosyl-DNA Phosphodiesterase (TDP1); recombinant TDP1, AlphaScreen DNA substrate cleavage; Potency, µM (titrated, usually from 130 µM), hits mostly inhibitors; actives 0.28% (n = 350,000); AID 485290, 2010; further: nearly all actives have a fitted effect of over 40% in size
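Steps: enzyme plus compound, 15 min RT; add biotin/phosphotyrosine-FITC oligonucleotide (15 nM final), react 5 min; add donor/acceptor beads (10 ug/ml final), 10 min; read AlphaScreen. Tdp1 at 1 nM final.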
BAZ2B inh = qHTS Assay for Inhibitors of BAZ2B | AlphaScreen BAZ2B-H3K14Ac peptide displacement | actives 4.4% (n = 360,000) | Potency, µM (titrated, usually from 114 µM), usual class: inhibitors | AID 504333, 2011 | Bromodomain adjacent to zinc finger domain protein 2B (Homo sapiens), Q9UIF8; further: nearly all actives have a fitted effect of over 60% in size
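AlphaScreen luminescence quantifies BAZ2B engagement of H3K14Ac peptide; the protein and biotinylated peptide are both at 50 nM final, buffer PBS pH 7.4 with 0.01% Tween-20, all steps at room temperature.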
HP1b binding inh = HTS for Inhibitors of HP1-beta Chromodomain Interactions with Methylated Histone Tails | Chromobox protein homolog 1 (Homo sapiens), P83916 | AlphaScreen HP1-beta / biotin-H3K9me3 peptide binding | actives 0.56% (n = 390,000) | Potency, µM (top dose mostly 114 µM), actives largely listed as inhibitors | AID 540317, 2011; further: nearly all actives have a fitted effect of over 70% in size
Target sequence (P83916 whole entry, looked up): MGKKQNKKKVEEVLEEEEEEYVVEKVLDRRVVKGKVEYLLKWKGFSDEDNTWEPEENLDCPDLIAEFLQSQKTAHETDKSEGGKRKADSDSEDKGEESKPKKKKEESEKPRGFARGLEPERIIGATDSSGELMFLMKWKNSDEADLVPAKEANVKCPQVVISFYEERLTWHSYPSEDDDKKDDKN
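AlphaScreen: HP1-beta (50 nM) preformed 30 min with biotin-H3(1-18)K9me3 peptide (50 nM) in PBS pH 7.4, 0.01% Tween-20. Compound added for 30 min at RT, then streptavidin donor/nickel chelate acceptor beads (10 ug/mL) for 30 min.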
Large screens that a line does not name were inactive. The call rests on the fitted dose curve; in most records, active means well fitted curve in the direction sought with a large enough effect; inconclusive means small, poorly fitted or top-dose-only effect, or another doubt; inactive means no such curve, though single readings can be large; an effect the other way counts as inactive or inconclusive.

Cc1nc2ccccc2c(=O)n1/N=C/c1ccc(N(C)C)cc1	none
O=C(Nc1nc2c(s1)CCCC2)c1cc(-c2ccccc2)nc2ccccc12	G9a inh 13µM
CCc1nnc(NC(=O)CN2CCN(Cc3ccccc3C)CC2)s1	none (no result: G9a inh, TDP1 block)
O=C(CSc1nc2ccccc2c(=O)n1Cc1ccco1)c1ccc(F)cc1	Sfp PPTase inh 32µM
O=S(=O)(c1ccc(Cl)cc1)c1cc(O)ccc1O	G9a inh 44.7µM, HP1b binding inh inconclusive
CC(C)Oc1ccccc1NC(=O)CSc1nccn1C	none (no result: TDP1 block)
CC(=O)OCC1(C)CN(c2ccccc2)NC1=O (centres undefined)	G9a inh 14.1µM
Cc1ccc(OCc2nnc(SCC(=O)c3ccccc3)n2Cc2ccco2)cc1	JMJD2A Tudor inconclusive, G9a inh inconclusive
CCCCc1cc(=O)oc2cc(C)c3c(C)coc3c12	none (no result: Sfp PPTase inh)
COc1cc(/C=c2/sc3nc(-c4ccccc4)c(-c4ccccc4)n3c2=O)cc(OC)c1OC	G9a inh inconclusive
Cc1ccc(S(=O)(=O)N2CCCCC2)cc1NC(=O)COC(=O)c1ccc(O)cc1	none
COc1cccc(Cn2c(=O)c(-c3ccc(Cl)cc3)nc3cnc(OC)nc32)c1	none (no result: JMJD2A Tudor, TDP1 block, BAZ2B inh, HP1b binding inh)
C/C(CC(=O)Nc1cccc2c1CCCC2)=N\NC(=O)c1ccccc1N	none
CCCOc1ccc(NC(=O)CC2C(=O)N(c3ccc(F)cc3)C(=O)N2CC(C)C)cc1 (centres undefined)	none (no result: Sfp PPTase inh)
COc1ccc(CC(=O)NC2CC(=O)N(c3ccc(C)c(C)c3)C2)cc1OC (centres undefined)	none (no result: Sfp PPTase inh)
Cc1ccc(C2CC(=O)Oc3ccc(C(C)(C)C)cc32)cc1 (centres undefined)	none (no result: JMJD2A Tudor, BAZ2B inh, HP1b binding inh)
CCC1C(=O)Nc2ccccc2N1C(=O)c1ccc(Cl)nc1 (centres undefined)	JMJD2A Tudor 100µM
CCOCc1nnc(NC(=O)c2cccc(OC)c2)s1	G9a inh 50.1µM, BAZ2B inh inconclusive
NC(=O)c1ccc(N2CCN(c3ccc(O)cc3)CC2)c([N+](=O)[O-])c1	JMJD2A Tudor 25µM, Sfp PPTase inh 32µM, G9a inh inconclusive, BAZ2B inh inconclusive, HP1b binding inh 79µM
Cc1cc(C)c(NC(=O)CCCSc2nnc(N)s2)c(C)c1	G9a inh 50µM
COc1cc(CN2CCN(C(=O)CC(C)C)CC2)cc(OC)c1OC	JMJD2A Tudor 6.3µM, Sfp PPTase inh inconclusive, G9a inh inconclusive, BAZ2B inh 28µM, HP1b binding inh inconclusive
COc1ccc(-c2csc(NC(=O)CCn3cnc4ccccc4c3=O)n2)cc1OC	none
Nc1nc(-c2ccccc2)cs1	G9a inh inconclusive, HP1b binding inh inconclusive
COc1ccc(CN(Cc2ccccc2)C(=O)c2ccccc2N)cc1COc1ccc(NC(C)=O)cc1	JMJD2A Tudor inconclusive (no result: Sfp PPTase inh, G9a inh, BAZ2B inh, HP1b binding inh)
O=C(Nc1sc2c(c1C(=O)N1CCCCC1)CCCC2)c1ccccc1Cl	none (no result: Sfp PPTase inh, TDP1 block)
CCn1c(SCC(=O)N/N=C/C=C/c2ccco2)nnc1-c1ccccc1	JMJD2A Tudor inconclusive, G9a inh 16µM, TDP1 block 22µM, BAZ2B inh inconclusive
Cc1ccnc(Nc2nc3ccccc3o2)n1	Sfp PPTase inh 70.8µM, G9a inh inconclusive
CC1C(c2ccc3c(c2)OCO3)c2cc3c(cc2OC1N1CCOCC1)OCO3 (centres undefined)	JMJD2A Tudor 18µM, HP1b binding inh inconclusive (no result: Sfp PPTase inh, G9a inh, TDP1 block, BAZ2B inh)
CC(=C\C(=O)O)/C(=C/c1ccc(C)o1)C(=O)O	JMJD2A Tudor inconclusive, Sfp PPTase inh 4.5µM, G9a inh 32µM, BAZ2B inh inconclusive (no result: TDP1 block)
CCN(CC)CCCN(C(=O)c1ccc(OC)cc1)c1nc(-c2ccc(OC)cc2)cs1	JMJD2A Tudor inconclusive (no result: G9a inh, TDP1 block)
O=C(CC(Nc1cccc(Cl)c1Cl)C(=O)OCC(=O)c1cccs1)c1ccccc1 (centres undefined)	Sfp PPTase inh 56µM

Assay outcomes deposited in PubChem by National Center for Advancing Translational Sciences (NCATS).
